Test results from ChEMBL document CHEMBL3988442, “University of Dundee, Small-Polar-MMV Screening Library” (2021).

molecular target: AMP-activated protein kinase, AMPK (Homo sapiens) (UniProt P54646+O43741+P54619+Q9UGJ0+Q9Y478+Q13131+Q9UGI9); test: AMP-dependent Kinase enzyme assay. An in vitro enzyme assay that detects ADP turnover that is directly proportional to AMPK activity. This uses naive AMPK that is activated during the assay with MK-8722; format: functional; parameters: scale not given: direction of the effect not stated beside the values; conditions: 30 µM

**Q.** For `COc1cccc2ccc(N3CCC(O)(c4ccc(C)cn4)CC3)nc12`, which Percent Effect is on record?
**A.** 11.8%

**Q.** For `CNCc1cn(C2CCN(C(=O)NCc3ccco3)CC2)nn1`, which Percent Effect is on record?
**A.** 0.812%

**Q.** Which Percent Effect does the source give for `COc1cccc(-c2n[nH]cc2-c2nc(CC3CCN(C)CC3)no2)c1` here?
**A.** -6.69%

**Q.** Which Percent Effect does the source give for `Cc1cc(C)n(-c2cccc(NC(=O)N3CCC[C@@H]3CO)c2)n1` here?
**A.** -5.07%

**Q.** `Cc1cc(C)c(C(=O)N(C)CCN(C)C(=O)c2[nH]c(C)cc2C)[nH]1` was tested. Which Percent Effect did it give?
**A.** -2.87%

**Q.** With `CS(=O)(=O)NCCN1CCSCC1c1ccc(Cl)cc1` (stereo not given) as the molecule, how does the Percent Effect read?
**A.** 1.33%

**Q.** For `Cc1cn2c(n1)C(CNCc1cnn3ccccc13)CCC2` (stereo not given), which Percent Effect is on record?
**A.** -1.25%

**Q.** How did the Percent Effect turn out when `Cc1ccc(S(=O)(=O)N(CCO)C2CC2)cc1N(C)C` was run?
**A.** -7.34%

**Q.** With `Cc1nc(N)nc(C)c1CC(=O)N1CCC2(CC1)OCCCC2O` (stereo not given) as the molecule, how does the Percent Effect read?
**A.** 73.8%

**Q.** `C/C(Cl)=C/CNC(=O)[C@H]1CC[C@]2(CC1)CN(C)C(=O)c1ccccc1O2` was tested. Which Percent Effect did it give?
**A.** 7.27%

**Q.** For `CN(C)c1ncccc1N(C)C(=O)Cn1cc(-c2ccccc2)nn1`, which Percent Effect is on record?
**A.** -17.2%

**Q.** How did the Percent Effect turn out when `CSc1ncccc1C(=O)Nc1ccc(Cn2ccccc2=O)cc1` was run?
**A.** -11.3%

**Q.** Which Percent Effect does the source give for `CCC(C)(CC(=O)OC)NCc1noc(C)n1` (stereo not given) here?
**A.** 1.21%

**Q.** For `COc1ccccc1CN(Cc1nc(C)no1)C1CC1`, which Percent Effect is on record?
**A.** 6.47%

**Q.** For `C[C@@H]1CN(c2ccc(Cl)cn2)CC[C@@]1(O)C1CCOCC1`, which Percent Effect is on record?
**A.** 5.56%

**Q.** With `COc1ccc2c(c1)CCCC2CC(=O)NCC(C)(C)C(=O)O` (stereo not given) as the molecule, how does the Percent Effect read?
**A.** 0.926%

**Q.** `CN(C)C[C@@H]1CN(C(=O)c2cc(-c3ccccc3)n[nH]2)C[C@@H]1CO` was tested. Which Percent Effect did it give?
**A.** -6.79%

**Q.** Which Percent Effect does the source give for `Cc1cc(N(C)CC2COc3ccccc3O2)nc(C)n1` (stereo not given) here?
**A.** 1.48%

**Q.** How did the Percent Effect turn out when `CC(CNC(=O)c1cnc[nH]1)Oc1ccc(Cl)cc1` (stereo not given) was run?
**A.** 4.75%

**Q.** How did the Percent Effect turn out when `OC(c1cnn(-c2ccccc2)c1)C(F)(F)F` (stereo not given) was run?
**A.** -6.83%

**Q.** With `CCCn1ncc(C(=O)N2CCCC(OCc3ccccn3)C2)c1C` (stereo not given) as the molecule, how does the Percent Effect read?
**A.** -1.18%

**Q.** `CCNC(=O)c1ccc(NC2CCOC3(CCCC3)C2)nn1` (stereo not given) was tested. Which Percent Effect did it give?
**A.** 2.07%

**Q.** Which Percent Effect does the source give for `Cc1cc(C)n(C2CN(c3nc(-c4ccncc4)nc4c3CCC4)C2)n1` here?
**A.** 2.99%

**Q.** `Cc1noc(CCCNC(=O)C2CSCN2C(=O)C(C)(C)C)n1` (stereo not given) was tested. Which Percent Effect did it give?
**A.** -6.28%

**Q.** Which Percent Effect does the source give for `O=C(CN1CC(c2ccccc2)CC1=O)N1CCN(c2nccs2)CC1` (stereo not given) here?
**A.** 15.4%

**Q.** How did the Percent Effect turn out when `CCc1nc2n(n1)CC(NCC1=Cc3ccc(OC)cc3OC1)CC2` (stereo not given) was run?
**A.** 8.35%

**Q.** For `CCNC(=O)c1ccc(NC2CCOC3(CCCCC3)C2)nn1` (stereo not given), which Percent Effect is on record?
**A.** 3.88%

**Q.** For `COC(=O)c1ccc(OCCn2cnc(C#N)n2)cc1`, which Percent Effect is on record?
**A.** 0.636%

**Q.** For `CCN(C(=O)CS(=O)(=O)c1cc(OC)c(OC)cc1C)C1CC1`, which Percent Effect is on record?
**A.** 19.2%

**Q.** For `CCC(CN1CCCC1)n1cncc1-c1cnn(-c2ccccc2)c1` (stereo not given), which Percent Effect is on record?
**A.** 20%

**Q.** Which Percent Effect does the source give for `Cc1nnsc1CN1CC[C@@](O)(C2CCC2)[C@H](C)C1` here?
**A.** -5.82%

**Q.** Which Percent Effect does the source give for `CN1CCN(CCNC(=O)c2sccc2C2CC2)CC1` here?
**A.** 3.89%

**Q.** For `O=C1CCCCN1CCc1nc(C2(c3ccc(F)cc3)CCOC2)no1` (stereo not given), which Percent Effect is on record?
**A.** 0.752%

**Q.** How did the Percent Effect turn out when `COc1cc(NC2CCCN(c3ncccc3C#N)C2)cc(OC)c1` (stereo not given) was run?
**A.** -37.2%

**Q.** `CCCC(=O)Nc1cccc([C@H]2C[C@@H](NC(C)=O)CCO2)c1` was tested. Which Percent Effect did it give?
**A.** 13.7%

**Q.** Which Percent Effect does the source give for `CCc1ccc2nc(C)cc(C(=O)NC3CCNC3=O)c2c1` (stereo not given) here?
**A.** -4.37%

**Q.** For `Cc1cc(NC(C)c2nnn[nH]2)n2nc(C)c(C)c2n1` (stereo not given), which Percent Effect is on record?
**A.** 20.6%

**Q.** Which Percent Effect does the source give for `Cc1nc(CN2CCc3ccc(S(N)(=O)=O)cc32)oc1C` here?
**A.** -7.39%

**Q.** With `Cc1ccccc1SCC(=O)Nn1cnnc1` as the molecule, how does the Percent Effect read?
**A.** 3.33%

**Q.** Which Percent Effect does the source give for `Cc1ccc(N2CC[C@@]3(O)CCN(S(C)(=O)=O)C[C@H]3C2)nn1` here?
**A.** 0.414%
